Most compounds without a hit are left out; they make up all but 19% or so of the library.
IL-1B inflam inh – inhibitors of inflammasome signaling (IL-1 beta secretion). THP-1 LPS/ATP IL-1B secretion, AlphaLISA, 16 h; active compounds read low. activity change, % at 57.5 µM. 360,000 tested, 4.7% active. AID 743279; in the data active = activity change below about -50%; inconclusive = mostly about -30% to -49%
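THP-1 cells pretreated 1 hr with compounds (up to 57.5 uM final), then stimulated with LPS (250 ng/mL final) plus ATP (1.25 mM final); secreted IL-1B measured by AlphaLISA after 16 hr, decreased signal indicating inhibition.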
TDP1 block – inhibitors of human tyrosyl-DNA phosphodiesterase TDP1 | Q9NUW8 | recombinant TDP1, AlphaScreen DNA substrate cleavage | Potency, µM (highest dose often 130 µM), without a hit: top-dose activity change, negative = inhibition, most hits filed as inhibitors | 350,000 tested, 0.28% active; note: potency is the fitted concentration of half-maximal effect; nearly all actives have a fitted effect of over 40% in size
Target sequence (Q9NUW8 whole entry, looked up): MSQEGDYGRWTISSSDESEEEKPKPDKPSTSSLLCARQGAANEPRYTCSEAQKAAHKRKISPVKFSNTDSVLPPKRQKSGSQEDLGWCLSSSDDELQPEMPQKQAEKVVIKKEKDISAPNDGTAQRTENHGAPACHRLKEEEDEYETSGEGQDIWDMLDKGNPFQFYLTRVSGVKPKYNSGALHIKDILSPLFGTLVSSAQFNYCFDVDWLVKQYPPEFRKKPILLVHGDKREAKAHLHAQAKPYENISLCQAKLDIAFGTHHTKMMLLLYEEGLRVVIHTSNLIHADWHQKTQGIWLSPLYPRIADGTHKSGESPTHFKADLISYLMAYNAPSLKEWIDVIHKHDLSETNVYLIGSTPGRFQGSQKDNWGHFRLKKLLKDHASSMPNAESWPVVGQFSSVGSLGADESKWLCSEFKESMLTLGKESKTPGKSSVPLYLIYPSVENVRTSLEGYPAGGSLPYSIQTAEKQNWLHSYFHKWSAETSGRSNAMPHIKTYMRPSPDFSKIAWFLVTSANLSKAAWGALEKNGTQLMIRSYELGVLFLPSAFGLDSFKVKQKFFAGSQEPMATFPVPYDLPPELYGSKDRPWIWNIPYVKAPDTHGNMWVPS
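Compounds were preincubated with Tdp1 (1 nM final) for 15 min at room temperature before substrate (15 nM final) started a 5 min reaction; beads (10 ug/ml final) were then added for 10 min before AlphaScreen detection.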
TDP1 cell noCPT – qHTS for Inhibitors of human tyrosyl-DNA phosphodiesterase 1 (TDP1): qHTS in cells in absence of CPT. DT40 Tdp1-/- hTDP1 cells, no CPT, ATP luminescence, 48 h. Potency, µM (highest dose often 46.2 µM), inactives show at the highest dose activity change, negative = growth inhibition, most hits filed as inhibitors. AID 686978, 2013. 420,000 tested, 15% active; note: potency is the fitted concentration of half-maximal effect; nearly all actives have a fitted effect of over 55% in size
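Chicken DT40 Tdp1-/- cells complemented with human TDP1, screened without camptothecin (DMSO vehicle only), 400 cells/well. Compounds pin-transferred, cells incubated at 37 °C for at least 48 hr. Growth read as ATP-dependent luminescence (CellTiter-Glo, 30 min at RT).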
DT40 TDP1 CPT – DT40-hTDP1 cell growth loss with CPT; Potency, µM (series often up to 46.2 µM), without a hit: at the top dose activity change, negative = growth inhibition, usual class: inhibitors; 420,000 tested, 12% active; chicken DT40 Tdp1-/-;hTDP1 cells + 20 nM CPT, ATP luminescence, 48 h; AID 686979; note: potency is the fitted concentration of half-maximal effect; nearly all actives have a fitted effect of over 55% in size
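Chicken DT40 Tdp1-/- cells stably complemented with human TDP1 were seeded at 400 cells/well in medium containing 20 nM camptothecin, exposed to pin-transferred compounds, and grown at 37 °C for at least 48 hr. Viability was read as ATP luminescence.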
Giardia killer – kills Giardia lamblia; Giardia lamblia trophozoite viability; activity change, % at 7.66 µM, hits read low; 340,000 tested, 0.15% active; AID 540267; in the data active = activity change below about -80%; inconclusive = between about -30% and that limit;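 note: parasites exposed to compound for two days anaerobically before the ATP read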
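Anaerobic 48 hrs incubation at 37 deg C of 100 trophozoites/well with test compounds; ATPLite 1-Step luminescence, 15-30 min RT, reports cellular ATP as viability.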
ELG1 DNA repair – ELG1-dependent DNA repair inhibition | HEK293T ELG1-luciferase reporter, luminescence, 16 h; DNA damage induced by 5-fluorouridine | Potency, µM (highest dose often 46.1 µM), for the others: at the highest dose activity change, negative = inhibition, actives largely listed as inhibitors | 330,000 tested, 2.3% active; note: potency is the fitted concentration of half-maximal effect; nearly all actives have a fitted effect of over 55% in size
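DMSO vehicle served as the neutral condition. Each well held 2,000 cells given 5-fluorouridine plus compound; after 16 hr at 37 °C/5% CO2, ONE-Glo was added and luciferase measured 30 min later.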
Active calls of the source: *; ? = inconclusive; / = no result given; [ ] = another dose, or the depositor's remark. Unless noted, calls come from the whole dose curve; as a rule, active = well fitted curve in the direction sought with a large enough effect; inconclusive = small, poorly fitted or top-dose-only effect, or another doubt; inactive = no such curve, though single readings can be large; an effect the other way counts as inactive or inconclusive. % is set by controls: 0 for no effect and ±100 for the full control effect.

SMILES	IL-1B inflam inh	TDP1 block	TDP1 cell noCPT	DT40 TDP1 CPT	Giardia killer	ELG1 DNA repair
CC(=O)Nc1nonc1-c1nnc(SCC(=O)Nc2cc(C)cc(C)c2)n1C	/	3%	?	-24%	/	/
C=CCc1ccccc1Oc1cc(F)nc(N)n1	14	2%	-1%	13%	16	18%
Cc1ccc(-c2nc(=Nc3ccccc3)sn2-c2ccccc2)cc1	/	2%	3.2µM*	3.5µM*	-4	/
Cc1cc(OCC(=O)Nc2ccc(-c3nc4cc(Cl)ccc4o3)cc2)cc(C)c1Cl	/	-9%[12.3 µM]	-2%	9%	/	/
Cc1ccc(-c2c[n+]3c(n2-c2ccccc2)CCC3)cc1	-53*	3%	0.65µM*	1.2µM*	2	2.3µM*
Cc1ccc(C)n1-c1ccc(C(=O)NN)s1	?	1%	?	-11%	-6	-18%
N#Cc1nc(Nc2ccc(F)cc2)nc(NC2CCCC2)n1	/	0%	/	/	/	/
COCCn1nnnc1C(c1ccccn1)N1CCN(c2cc(Cl)ccc2C)CC1 (stereo not given)	-2	7%	?	?	14	-10%
COc1ccccc1CCNCc1ccc(OC)c(OCc2ccccc2)c1	-99*	-3%	13µM*	-92%	-2	-1%
C[C@H]1CN([C@@H](C)CO)C(=O)Cc2cc(NC(=O)CCC(F)(F)F)ccc2O[C@H]1CN(C)S(=O)(=O)c1ccc(Cl)cc1	50	0%	?	5.2µM*	20	?
CCc1ccc(CN(Cc2ccco2)C(=O)c2ccc(OC)cc2)cc1	/	7%	23µM*	?	/	/
Cc1cc(NC(=O)NC(=O)c2ccccc2NC(=O)CN(C)C)ccc1Oc1ncc(Br)cn1	60	/	4.1µM*	3.7µM*	-1	/
O=C(Cn1cc(C(F)(F)F)ccc1=O)N/N=C/c1ccc(Cl)cc1	8	3%	-25%	-12%	-7	-3%
CC1CN(S(=O)(=O)c2ccc(C(=O)OCc3ccc(C#N)cc3)cc2)CC(C)O1 (stereo not given)	15	1%	-21%	2%	10	-13%
Cc1ccc(Cl)cc1N1CCN(C(=O)c2cc(S(=O)(=O)N3CCC(C)CC3)cn2C)CC1	/	5%	15µM*	23µM*	/	/
Cc1c(C(=O)OCc2ccccc2)[nH]c2c1C(=O)CC(c1ccc(N(C)C)cc1)C2 (stereo not given)	/	2%	-18%	?	/	/
CCCC/C(C)=N/NC(=O)CN(c1ccc(Br)cc1)S(=O)(=O)c1ccccc1	-12	8%	4%	-17%	-4	5%
CC(=O)N1Cc2cc(C(=O)NCC(F)(F)F)nc(-c3cccc(-c4cccnc4)c3)c2[C@@H]1CCO	72	/	5.8µM*	6.5µM*	/	/
CCOc1ccccc1NC(=O)CN1CCC(NC(=O)c2ccccc2C)CC1	1	/	23µM*	23µM*	22	?
Cc1oc(C)c(C(=O)Nc2ccccc2)c1C	/	24%	/	/	/	/
Nc1ccc(Nc2nc(-c3ccncc3)cs2)cc1	?	9%	18µM*	?	-25	?
CC(=O)c1c(C)[nH]c(C(=O)OCC(=O)Nc2sc3c(c2C#N)CCC(C)C3)c1C (stereo not given)	13	/	23µM*	?	-2	-4%
CC1=C([N+](=O)[O-])C(c2ccccc2)NC(=O)N1 (stereo not given)	-18	/	0%	11%	28	-21%
Cc1oc(-c2cccc(Cl)c2)nc1CN1CCC(C(=O)NCc2cccnc2)CC1	-13	2%	-25%	?	-4	-14%
